# Records with an inconclusive call do not appear. Entries that show only a call come without a potency. The source made the active and inactive calls. Calls come from the whole dose curve.
# Molecular target: Atrial natriuretic peptide receptor 1 (Homo sapiens) (UniProt P16066)
# Experiment: Natriuretic polypeptide receptor (hNpr1) antagonism - Pilot screen (AID 1347049)
# Conditions: hNpr1 cells, antagonist mode cGMP read-out; series mostly up to 57.5 µM
# Protocol: In order to identify small molecular compounds that inhibit the hNpr1 receptor we developed a high-throughput assay to measure inhibition of the guanylate cyclase activity of the receptor. cGMP production was measured using a circular permutated Firefly luciferase (FLuc) enzyme functionally linked to the cGMP binding domain of human phosphodiesterase 5 (GloSensor technology pGS-40F, (Fan, F. et al. 2008). The cGMP-sensor was expressed in human embryonic kidney 293 (HEK-293) cells and FLuc activity was measured after stimulation with hNrp agonist peptide. hNrp agonists activates the receptor's associated guanylyl cyclase (GC) domain producing cGMP which then binds to the GloSensor resulting in FLuc activation, the enzymatic activity of which can be measured as bioluminescence with addition of luciferin substrate.
# F. Fan, B. F. Binkowski, B. L. Butler, P. F. Stecha, M. K. Lewis, K. V. Wood, Novel genetically encoded biosensors using firefly luciferase. ACS Chem Biol 3, 346-351 (2008).
# This assay was initially piloted by testing with a small diversity library of compounds with known pharmacological activity.
# PROTOCOL TABLES (as described by Inglese J, Shamu CE and Guy RK. 2007)
# SEQUENCE No. (e.g., 1, 2, 3, etc.); […] (e.g., Cells, Incubation, Reagent, etc.); VALUE and DESCRIPTION.
# 1. Cells. Seed 1500 HEK293 cGMP-sensor cells expressing hNpr1 per well in 4uL into Greiner 1536-well white/solid bottom high base, tissue culture-treated plates.
# 2. Incubation. Incubate plated cells at 37C in 5% CO2, 95% RH overnight.
# 3. Reagent. Add 1uL per well GloSensor reagent from Promega (2% final concentration) or CO2 independent media vehicle control to respective columns of Greiner 1536-well plates.
# 4. Incubation. Incubate plated cells at room temperature for 2 h, protect from light.
# 5. Compounds. Library compounds and A-71915 control added at 23 nL per well, transferred by Pin Tool.
# 6. Incubation. Incubate plated cells for 30 min. at room temperature, protect from light.
# 7. Detector. GloSensor baseline pre-read luminescence measured using CCD-based camera (Viewlux).
# 8. Compound. Add 1uL of hNppA peptide to 0.1 nM final concentration to stimulate hNpr1 or CO2 independent media as vehicle control.
# 9. Incubation. Incubate treated cells at room temperature for 20 min., protect from light.
# 10. Detector. GloSensor post-hNppA luminescence measured using CCD-based camera (Viewlux).
# NOTES (numbers refer to Sequence numbers above)
# 1. HEK293 cells expressing hNpr1 and GIP/pGS-40F grown to 85-95% confluence (48-72 h) in T175 culture flasks (CO2 independent media supplemented with 10% FBS, 1% Pen/Strep antibiotics and 1 ug/mL puromycin). Trypsinize and harvest cells from T175 culture flasks and filter through 40 um cell strainer. Cells counted with Invitrogen Countess (30,000,000 - 50,000,000 cells/flask). Cells diluted to a final concentration of 375 cells/uL in CO2 independent media and a Millipore multidrop used to dispense 1500 cells per well (4uL/well) into 9 x 1536-well Greiner White/Solid bottom, high base tissue-culture treated (TC) plates and one Aurora 1536-well Black/Clear bottom, low base, TC plate (for visual inspection of cell health throughout the duration of the assay).
# 2. Cells incubated overnight at ambient temperature, 24 h. at 37C in 95% RH incubator protected from light, covered with metal lid with gas-exchange holes.
# 3. Prepare GloSensor Reagent (Promega): Reconstitute GloSensor luciferase substrate by adding 8.2mL Hepes buffer to 250mg substrate, mix well, protect from light and stored at -80C. Prepare a fresh 12% GloSensor solution in CO2 independent supplemented plating media (see above). Mix well and store at ambient temperature, protected from light. 1uL 12% GloSensor Luciferase Reagent added (2% final concentration) to respective columns of 9 x 1536-well Greiner plate with BioRaptr, 1uL CO2 independent plating media added to respective columns as vehicle control with BioRaptr.
# 4. […]
# Chain of Atrial natriuretic peptide receptor 1 (Homo sapiens) (P16066 whole entry, looked up): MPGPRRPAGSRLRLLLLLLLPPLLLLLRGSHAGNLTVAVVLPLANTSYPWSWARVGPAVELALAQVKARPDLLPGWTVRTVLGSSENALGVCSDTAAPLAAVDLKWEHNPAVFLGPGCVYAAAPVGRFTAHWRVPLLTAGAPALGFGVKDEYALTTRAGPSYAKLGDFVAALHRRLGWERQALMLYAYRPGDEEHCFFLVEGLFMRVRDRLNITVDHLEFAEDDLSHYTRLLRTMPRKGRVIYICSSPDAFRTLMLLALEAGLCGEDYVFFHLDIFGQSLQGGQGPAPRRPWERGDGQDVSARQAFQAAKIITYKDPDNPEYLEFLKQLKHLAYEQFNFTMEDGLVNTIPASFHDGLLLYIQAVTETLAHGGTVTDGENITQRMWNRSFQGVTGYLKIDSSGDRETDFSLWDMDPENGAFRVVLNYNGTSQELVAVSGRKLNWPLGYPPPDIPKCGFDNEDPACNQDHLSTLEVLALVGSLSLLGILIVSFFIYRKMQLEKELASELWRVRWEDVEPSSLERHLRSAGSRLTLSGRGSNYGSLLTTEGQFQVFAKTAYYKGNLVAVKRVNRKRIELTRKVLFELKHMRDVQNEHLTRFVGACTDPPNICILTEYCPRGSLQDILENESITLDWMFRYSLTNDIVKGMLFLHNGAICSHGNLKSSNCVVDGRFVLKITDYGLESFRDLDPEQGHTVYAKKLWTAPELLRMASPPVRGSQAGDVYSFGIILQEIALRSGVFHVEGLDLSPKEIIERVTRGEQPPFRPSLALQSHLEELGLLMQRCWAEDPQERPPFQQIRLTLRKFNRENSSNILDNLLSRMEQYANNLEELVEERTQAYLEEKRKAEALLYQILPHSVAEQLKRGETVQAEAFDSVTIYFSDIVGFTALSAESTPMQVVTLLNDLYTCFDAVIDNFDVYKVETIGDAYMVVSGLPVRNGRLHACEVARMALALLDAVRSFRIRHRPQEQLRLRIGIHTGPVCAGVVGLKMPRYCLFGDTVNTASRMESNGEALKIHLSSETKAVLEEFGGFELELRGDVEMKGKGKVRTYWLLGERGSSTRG
row,SMILES,Potency
1,CC(C)COCC(CN(Cc1ccccc1)c1ccccc1)N1CCCC1 (stereo not given),inactive
2,c1cnc(N2CCN(Cc3ccc4c(c3)OCO4)CC2)nc1,inactive
3,CC(=O)[C@@]1(O)CC[C@H]2[C@@H]3CCC4=CC(=O)CC[C@]4(C)[C@H]3CC[C@@]21C,inactive
4,CCN(CC)CCNC(=O)c1ccc(NC(C)=O)cc1,inactive
5,CN1CCN(CC(=O)N2c3ccccc3C(=O)Nc3cccnc32)CC1,inactive
6,NS(=O)(=O)c1cc2c(cc1Cl)NC(C1CC3C=CC1C3)NS2(=O)=O (stereo not given),inactive
7,CC(=O)OCC1=C(C(=O)O)N2C(=O)[C@@H](NC(=O)Cc3cccs3)[C@H]2SC1,inactive
8,CCN(CC)CC(=O)Nc1c(C)cccc1C,inactive
9,CC(=O)Nc1nnc(S(N)(=O)=O)s1,inactive
10,NC1=NCC2c3ccccc3Cc3ccccc3N12 (stereo not given),inactive
11,CCN1CCC[C@H]1CNC(=O)c1c(O)c(Cl)cc(Cl)c1OC,inactive
12,CCCN(CCC)C(=O)C(CCC(=O)O)NC(=O)c1ccccc1 (stereo not given),inactive
13,N[C@@H](COP(=O)(O)O)C(=O)O,inactive
14,CCN(Cc1ccncc1)C(=O)C(CO)c1ccccc1 (stereo not given),inactive
15,CN(C)C(=O)Oc1ccc[n+](C)c1,inactive
16,CC(C)NNC(=O)c1ccncc1,inactive
17,CC(=O)[C@]1(O)Cc2c(O)c3c(c(O)c2[C@@H](O[C@H]2C[C@H](N)[C@H](O)[C@H](C)O2)C1)C(=O)c1ccccc1C3=O,inactive
18,FC(F)(F)c1ccccc1-n1ccnc1,inactive
19,CN1C(=O)CC[C@H]1c1cccnc1,inactive
20,CC(C)NCC(O)c1cc(O)cc(O)c1 (stereo not given),inactive

row,SMILES,Potency
1,C[N+](C)(C)CCCCCCCCCC[N+](C)(C)C,inactive
2,CC(C)[N+](C)(CCOC(=O)C1c2ccccc2Oc2ccccc21)C(C)C,inactive
3,CCOC(=O)c1cnc2c(cnn2CC)c1NN=C(C)C,inactive
4,CO[C@@]1(NC(=O)CSCC#N)C(=O)N2C(C(=O)O)=C(CSc3nnnn3C)CS[C@@H]21,inactive
5,CNCCC(Oc1ccccc1OC)c1ccccc1 (stereo not given),inactive
6,CC(C)(C)NCC(O)c1cc(O)cc(O)c1 (stereo not given),inactive
7,Cc1nc2sccn2c(=O)c1CCN1CCC(=C(c2ccc(F)cc2)c2ccc(F)cc2)CC1,inactive
8,Fc1ccc(C(c2ccc(F)cc2)N2CCN(C/C=C/c3ccccc3)CC2)cc1,inactive
9,CN(C)C(=O)Oc1cccc([N+](C)(C)C)c1,inactive
10,C(=C\c1ccccc1)/CN1CCN(C(c2ccccc2)c2ccccc2)CC1,inactive
11,CN=C(NC#N)NCCSCc1nc[nH]c1C,inactive
12,OCCN1CCN(CCCN2c3ccccc3C=Cc3ccccc32)CC1,inactive
13,CCC(=O)c1ccc2c(c1)N(CCCN(C)C)c1ccccc1S2,inactive
14,C[C@@H](O)[C@H]1C(=O)N2C(C(=O)O)=C(SCCN=CN)C[C@H]12,inactive
15,COCC(=O)O[C@]1(CCN(C)CCCc2nc3ccccc3[nH]2)CCc2cc(F)ccc2[C@@H]1C(C)C,inactive
16,COC(=O)[C@H]1[C@H]2C[C@@H]3c4[nH]c5cc(OC)ccc5c4CCN3C[C@H]2C[C@@H](OC(=O)c2cc(OC)c(OC)c(OC)c2)[C@@H]1OC,inactive
17,COCCc1ccc(OCC(O)CNC(C)C)cc1 (stereo not given),inactive
18,CCCCNC(=O)NS(=O)(=O)c1ccc(C)cc1,inactive
19,Nc1nc(N)c2nc(-c3ccccc3)c(N)nc2n1,inactive
20,CCCCNc1ccc(C(=O)OCCN(C)C)cc1,inactive

# Source: PubChem BioAssay (NCATS)
